Assay outcomes: PubChem, several laboratories
Insulin prom inh: TRM-6 insulin promoter activity inhibition; TRM-6 cells (human fetal islet line), insulin promoter-eGFP reporter, imaging; reporter expression induced with tamoxifen; hit rate 0.9% among 130,000; inhibition, % at 2 µM;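 active = inhibition above the mean plus 3 SD, with well images judged a real hit on visual review, cut at about 60% in these data, passing the limit was not always enough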
ROMK primary: human ROMK K+ channel modulation, primary screen; Tet-inducible ROMK, thallium flux fluorescence; actives lie on both sides; B-score at 10 µM; hit rate 2% among 130,000;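 active = signal ratio slope over the read window, or its plate-corrected B-score, at least 3 SD from the plate mean, either direction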;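 also: B-score of the F/F0 ratio slope over 7 to 12 s after thallium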
Target sequence (P48048 whole entry, looked up): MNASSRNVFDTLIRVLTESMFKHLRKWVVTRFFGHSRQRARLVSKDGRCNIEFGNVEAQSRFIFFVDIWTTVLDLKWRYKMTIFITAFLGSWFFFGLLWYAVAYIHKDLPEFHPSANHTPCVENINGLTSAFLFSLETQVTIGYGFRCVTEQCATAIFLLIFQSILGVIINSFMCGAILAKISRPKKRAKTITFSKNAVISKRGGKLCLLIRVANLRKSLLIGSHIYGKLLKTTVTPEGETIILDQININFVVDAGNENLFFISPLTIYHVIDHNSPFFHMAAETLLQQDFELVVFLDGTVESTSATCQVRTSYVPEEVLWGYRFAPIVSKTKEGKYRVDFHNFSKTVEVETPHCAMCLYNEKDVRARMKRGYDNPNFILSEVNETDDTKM
SDO1 yeast rescue: sdo1-depleted yeast growth rescue; S. cerevisiae sdo1-depleted JHY4D growth rescue, OD600 30 h; stronger effect = higher value; pdr5 snq2 efflux-pump mutant strain; z-score at 10 µM; hit rate 0.21% among 140,000;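 active = z-score above 3 at both the 24 hr and the 30 hr optical density reads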;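 also: z-score against mean and SD of all compound wells on the same plate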
Measles CPE: protection of cells from measles virus | protection (pct of control), % at 4 µM | Measles virus-infected cells, CPE protection, absorbance | hit rate 1.5% among 140,000; in the data active = protection mostly above about 24%, no sharp cut-off; inactive = mostly below about 26%
The depositor's hits bear a star; . = not tested or not shown. Hits are enriched below; roughly 3% of the tested compounds scored in any of these assays.

SMILES | Insulin prom inh | ROMK primary | SDO1 yeast rescue | Measles CPE
N#C/C(=C\C=C\c1ccccc1)C(=O)NCc1cccnc1 | . | -0.655 | . | .
COc1ccc(CCNS(=O)(=O)c2ccc3c(c2)CC(C)N3C(C)=O)cc1OC (configuration not stated) | -25.0 | 0.904 | 0.83 | 37.5*
O=C(c1ccc(CNS(=O)(=O)c2ccccc2)cc1)N1CCN(Cc2ccccc2)CC1 | 11.5 | -0.851 | -0.5 | 28.2*
C=CCc1cccc(CNc2c(C)n(C)n(-c3ccccc3)c2=O)c1O | 75.8* | . | -0.66 | 17.7
Fc1ccc(C(c2nnnn2Cc2cccs2)N2CCN(C3CCCCC3)CC2)cc1 (configuration not stated) | . | -5.75* | 0.6 | 10.0
CCC1(c2ccc(F)cc2)NC(=O)N(CC(=O)c2ccc[nH]2)C1=O (configuration not stated) | 11.7 | . | 0.66 | 30.1*
COc1cccc2cc(C(=O)N3C(C)CCCC3C)c(=O)oc12 (configuration not stated) | 40.0 | 0.664 | -0.34 | 18.6*
O=C(CN1CCOCC1)Nc1nc2cc([N+](=O)[O-])ccc2s1 | 15.4 | 0.00791 | -0.49 | 4.8
Cc1cc(/C=N/n2cnnc2)c(C)n1-c1ccc(OCc2ccc(Cl)cc2)cc1 | -25.0 | -0.485 | -1.52 | 47.7*
Cc1cccc(C(C)Nc2ccc([N+](=O)[O-])cn2)c1 (configuration not stated) | 44.0 | . | -1.51 | 42.5*
CC(=O)Nc1cccc(-c2csc(NCc3ccco3)n2)c1 | 43.8 | . | 0.59 | 27.2*
CCOC(=O)C1=C(CC)OC(N)=C(C#N)C1c1cc(OC)ccc1OC (configuration not stated) | 0.0 | . | 0.14 | 15.7
Cc1ccc(NC(=O)C(C)c2ccc([N+](=O)[O-])cc2)cc1Cl (configuration not stated) | . | . | -2.04 | 26.5
COC(=O)c1ccc(CN2CCC(CO)(Cc3ccccc3Cl)CC2)cc1 | -13.3 | . | . | .
Fc1ccc(-c2nnn(Cc3nc4ccccc4s3)n2)cc1 | -78.8 | -0.00551 | -0.92 | 46.3*
C(=N\Nc1ncnc2ccccc12)/c1ccccc1 | 77.8* | 0.0327 | . | .
CC1(C)CC(n2c(=S)[nH]c3ccccc3c2=O)CCO1 (configuration not stated) | . | . | 0.93 | 8.7
COc1ccc(Nc2nnc(SCC(=O)Nc3ccc4[nH]c(=O)[nH]c4c3)s2)cc1 | . | 0.325 | . | .
O=C(COC(=O)CCCNC(=O)c1ccc(Cl)cc1)Nc1ccc(Br)cc1 | . | -0.00508 | -1.83 | 111.9*
CCNC(=O)NC(=O)CN(C)c1ccccc1 | 9.1 | 0.366 | . | .
CCC1CCC(C(=O)NC(C(=O)NCCCN2CCCCC2C)C(C)C)CC1 (configuration not stated) | 13.3 | -0.131 | . | .
COC(=O)C(C)Sc1nc2c(cnn2-c2ccc(C)cc2)c(=O)[nH]1 (configuration not stated) | 58.3 | . | -1.68 | 58.6*
CCC(=O)Nc1cccc(-c2cnc3ccccc3n2)c1 | 8.7 | 0.0662 | -0.31 | 40.5*
N#Cc1c(N)n[nH]c1CCCN | 40.0 | 1.45 | 0.62 | 5.0
CCC(Sc1nc2c(cnn2-c2ccccc2)c(=O)[nH]1)C(=O)OC (configuration not stated) | . | . | 0.03 | 9.5
SMILES | Insulin prom inh | ROMK primary | SDO1 yeast rescue | Measles CPE
CC(C)CC(c1nnnn1CCc1ccccc1)N1CCC(C(N)=O)CC1 (configuration not stated) | 100.0* | 0.615 | 0.35 | 8.6
CCN(c1ccccc1)S(=O)(=O)c1ccc(C(=O)Nc2nnc(C3CC3)o2)cc1 | 77.8* | 0.67 | . | .
CCCCn1cnc2c(c1=O)c1nc3ccccc3nc1n2Cc1ccc2c(c1)OCO2 | . | -0.133 | . | .
Cc1nnn(C23CC4CC(CC(C(=O)NN)(C4)C2)C3)n1 | -325.0 | -0.0869 | 0.79 | 33.0*
CCCCNC(=O)C1CC(=O)N(c2ccc(OC)cc2)C1c1ccc(OC)cc1 (configuration not stated) | 13.2 | . | 1.04 | 4.2
COc1ccc(C2C(C(=O)c3ccccc3)=C(C)Nc3nc4ccccc4n32)c(OC)c1 (configuration not stated) | -46.3 | -0.973 | -1.44 | 17.9
O=C(c1ccc2c(c1)OCO2)C1CCCN(C(=O)c2cnn(Cc3ccccc3)c2)C1 (configuration not stated) | . | 0.842 | . | .
C/C(=N\NC(=O)c1cc(-c2ccncc2)nc2ccccc12)c1ccc(OC(F)F)cc1 | -11.1 | 0.0514 | . | .
O=c1[nH]c(CN2CCN(c3ccccc3O)CC2)nc2ccccc12 | -61.3 | . | 0.13 | 4.7
CN(C(=O)COC(=O)C1c2ccccc2Oc2ccccc21)C1CCS(=O)(=O)C1 (configuration not stated) | . | . | -0.16 | 2.1
COc1ccc(N(CC(=O)NC(C)C)S(=O)(=O)c2ccc(NC(C)=O)cc2)cc1 | . | -1.77 | 0.51 | 9.5
Cn1c(SCC(=O)NC(=O)Nc2ccccc2)nnc1-c1ccncc1 | . | -0.749 | . | .
O=C1C(=C2SCCCS2)CC/C1=C\c1ccc(F)cc1 | -59.5 | . | 0.35 | 43.6*
CSCCC1(C(=O)O)NC(c2ccccc2O)C2C(=O)N(C(C)C)C(=O)C21 (configuration not stated) | . | . | 1.44 | 15.2
Cc1oc(-c2ccccc2F)nc1CN1CCC(C(=O)NC2CCCc3ccccc32)CC1 (configuration not stated) | 85.7* | . | -0.02 | 4.3
COc1ccc(OC)c(N(CC(=O)Nc2ccccc2C(=O)NCc2ccco2)S(C)(=O)=O)c1 | 30.0 | . | -0.48 | 8.1
Cc1ccccc1NC(=O)c1ccc(CN2CCC(Cc3ccccc3)CC2)cc1 | 6.5 | . | -0.72 | 50.7*
CC1=Nc2ccccc2/C1=C/c1sc(=S)n(-c2cccc(C(=O)O)c2)c1O | . | -4.57* | . | .
O=C(NCC1COc2ccccc2O1)C1CCN(S(=O)(=O)c2cccc3nsnc23)CC1 (configuration not stated) | -50.0 | . | 0.14 | 3.0
Cc1c(C#N)c(O)n(CCO)c(=O)c1N=Nc1ccc(S(N)(=O)=O)cc1 | -5.0 | -0.635 | . | .
CN(C)/C=C/C(=O)c1ccccc1OCc1cnc(Cl)s1 | . | -0.00419 | . | .
COc1cccc(CNC(=O)Nc2cccs2)c1 | -72.1 | . | 0.33 | 44.4*
CCCc1cc(NCCCCO)n2c(nc3ccccc32)c1C#N | 78.6* | -0.26 | 1.36 | 13.5
O=C(OCCCCN1C(=O)c2ccccc2C1=O)c1ccc(Br)o1 | 78.6* | . | -0.9 | 9.6
Cc1nn(C(=O)c2ccco2)c(C)c1Br | 66.7* | -0.465 | -0.01 | 19.6
SMILES | Insulin prom inh | ROMK primary | SDO1 yeast rescue | Measles CPE
O=C(Cc1ccccc1)Nc1nc(-c2cccc([N+](=O)[O-])c2)cs1 | . | . | -1.04 | 35.2
CCc1cc(C(=O)OC)c(NC(=O)C2CC(=O)NN2Cc2ccccc2)s1 (configuration not stated) | -96.7 | . | -0.11 | 23.0*
Cc1ccc(C)c(SCC(=O)Nc2cccnc2Cl)c1 | -9.1 | -1.48 | . | .
O=[N+]([O-])c1ccccc1/C=N/Nc1nnc(-c2ccccc2)c(-c2ccccc2)n1 | 31.0 | -0.219 | -0.72 | 27.2
Cc1ccc(-c2cn3c(n2)SCC3)cc1 | 52.9 | 0.0253 | . | .
C/C(O)=C(/C=NCC(=O)O)C(=O)Nc1nccs1 | 20.0 | 1.62 | . | .
Cc1cccc(OC2CCN(Cc3c(C(=O)N4CCCC4)nc4ccccn34)CC2)c1 | 5.0 | -0.651 | . | .
O=C(Nc1ccccc1)N1CCn2c(nc3ccccc32)C1 | . | -0.346 | 1.1 | 47.8*
CC(=O)c1ccc2c(c1)C1C=CCC1C(c1ccc(S(=O)(=O)N3CCOCC3)cc1)N2 (configuration not stated) | . | 0.32 | -0.53 | 89.8*
CCOc1ccc(C(=O)N2CCCC2)cc1OC | -72.4 | 0.000834 | 0.75 | 33.5*
COc1ccccc1N(CC(=O)Nc1ccc(S(=O)(=O)N2CCCCC2)cc1)S(C)(=O)=O | -12.5 | -0.829 | 0.89 | 64.9*
Cc1nn(C)c(=O)n1-c1ccccc1 | . | -1.39 | . | .
COc1ccc(-n2c(N)c(C(=O)NCC3CCCO3)c3nc4ccccc4nc32)c(OC)c1 (configuration not stated) | . | . | -0.55 | 5.5
Cc1ccc(-c2csc3nc[nH]c(=S)c23)cc1C | . | . | -2.12 | 3.4
C=C(C)c1cccc(C(C)(C)NC(=O)Nc2ccccc2OCC)c1 | -13.8 | 2.07 | -0.03 | 31.9
CN(Cc1ccccc1)Cc1nc2c(c(=O)n(C)c(=O)n2C)n1Cc1ccccc1Cl | -80.0 | . | -0.88 | 52.8*
Cc1cccc(C)c1NC(=S)NC(=O)c1ccc(Br)o1 | . | 2.11* | . | .
Nc1c(C2=NCCO2)nnn1Cc1ccccc1 | -43.2 | . | 0.14 | 40.7*
